S2 tox: reduces viability in counter-screen for ATXN expression inhibitors; Potency, µM (series often up to 56.7 µM), most hits filed as cytotoxic; 400,000 compounds, 0.49% hits; S2 cells (HEK-293 line with an ATXN2-luciferase reporter) viability, CellTiter-Fluor protease fluorescence, 24 h; note: nearly all actives have a fitted effect of over 40% in size
TGFb SMAD3 inh: inhibitors of TGF-b signaling | HepG2 CAGA-GFP TGF-b/SMAD3 reporter, GFP fluorescence, 18 h; TGF-beta stimulated, 500 pg/mL final | Potency, µM (top dose mostly 46.1 µM), for inactives: at the highest dose activity, negative = inhibition, most hits filed as inhibitors | 410,000 compounds, 1.2% hits | AID 588855; note: % is set by controls: 0 for no effect and ±100 for the full control effect; nearly all actives have a fitted effect of over 65% in size
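Read-out: total well GFP (ex488/em500-530) summed from mean per-cell fluorescence. Cells: HEPG2 CAGA-GFP, 1% FBS DMEM, 18 h at 37 degrees C with 500 pg/mL final TGF-beta. Unstimulated wells served as the full-inhibition control; stimulated DMSO wells = 0%.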
HT1080 IDH1KD tx: HT-1080 IDH1 knockdown cell toxicity (counter line); AID 686971; 360,000 compounds, 2% hits; HT-1080 IDH1 knockdown viability, ATP luminescence, 48 h; Potency, µM (doses to about 46.1 µM), inactives show at the highest dose activity, negative = toxicity, hits mostly cytotoxic;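 note: 0% = DMSO wells and -100% = cell-free medium wells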
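Viability of IDH1-knockdown HT-1080 fibrosarcoma cells was assessed by CellTiter-Glo after 48 h at 37 °C with titrated compound; concentration-effect curves were classified by fit quality and response size.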
HT1080-NT tox: kills 2HG-producing HT-1080-NT fibrosarcoma cells | HT-1080-NT fibrosarcoma viability, CellTiter-Glo ATP luminescence, 48 h | Potency, µM (series often up to 46.1 µM), inactives show at the highest dose activity, negative = less viability, hits mostly cytotoxic | 360,000 compounds, 1.6% hits;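 note: NT is the 2HG producing partner of a matched IDH1 knockdown line; 0% = DMSO-treated cells and -100% = media-only wells without cells; nearly all actives have a fitted effect of over 55% in size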
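Luminescent CellTiter-Glo readout after 48 hours of compound exposure at 37 degrees C defined viability of HT-1080-NT cells. Activity was normalized to DMSO wells and cell-free media wells; concentration-response curves were fitted and assigned curve classes.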
HepG2 tox: kills HepG2 cells in TGF-b inhibitor counter-screen. HepG2 CAGA-GFP viability, ATP luminescence, 18 h. Potency, µM (top dose mostly 46.1 µM), for the others: at the highest dose activity change, negative = cytotoxicity, most hits filed as cytotoxic. 410,000 compounds, 0.76% hits. AID 588856
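CellTiter-Glo luminescence gave cytotoxicity after 18 hours at 37 degrees C. The cells were HepG2 CAGA-GFP in 1% FBS DMEM, stimulated with 500 pg/mL TGF-beta after compound addition. %Activity was normalised to no-cell wells (complete cell-killing) and DMSO (no toxicity), and curves were fitted and classified.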
ATXN2 expr inh: ATXN2 expression inhibition. HEK-293 ATXN2-luciferase reporter, luminescence, 24 h. Potency, µM (top dose mostly 57 µM), inactives show top-dose activity change, negative = inhibition, usual class: inhibitors. 360,000 compounds, 0.72% hits. AID 1745845; note: % is set by controls: 0 for no effect and ±100 for the full control effect; nearly all actives have a fitted effect of over 55% in size
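ATXN2-luciferase reporter cells (luciferase flanked by upstream and downstream ATXN2 gene portions) were treated 24 h at 37 °C with compounds at up to 57 uM. SteadyGlo luminescence gave expression; GF-AFC fluorescence gave viability.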
* = called active by the depositor; i = inactive; ? = inconclusive; nt = not tested or not shown. Shown are actives, neighbours in structure and some others; about 3.9% of the full set was active somewhere. Calls come from the whole dose curve; as a rule, active = well fitted curve in the direction sought with a large enough effect; inconclusive = small, poorly fitted or top-dose-only effect, or another doubt; inactive = no such curve, though single readings can be large; an effect the other way counts as inactive or inconclusive. Potency is the fitted concentration of half-maximal effect.

SMILES	S2 tox	TGFb SMAD3 inh	HT1080 IDH1KD tx	HT1080-NT tox	HepG2 tox	ATXN2 expr inh
CCOc1ccc2oc(=O)cc(CN3CCN(c4ccc(OC)cc4)CC3)c2c1	nt	-22%	nt	nt	-44%	nt
COc1ccccc1NC(=O)Cn1cc(C(=O)c2ccncc2)c(=O)c2cc(C)ccc21	nt	-1%	nt	nt	-7%	nt
Cn1nnnc1Sc1ncnc2scc(-c3ccccc3Br)c12	?	?	nt	nt	-19%	25µM*
CCOc1ccc(-c2oc3cc(Cl)ccc3c(=O)c2O)cc1OC	i	32%	nt	nt	-21%	1%
Cc1csc(CN(C)C(=O)c2sc3ncnc(NCC4CCCO4)c3c2C)n1 (configuration not stated)	i	nt	nt	nt	nt	nt
CC(C)(C)NC(=S)N/N=C/c1cc(Br)c(O)c(Br)c1	?	?	-24%	?	-30%	nt
CCOC(=O)c1ccc(NC(=O)CC2C(=O)N(c3ccc(F)cc3)C(=O)N2Cc2cccnc2)cc1 (configuration not stated)	nt	15%	nt	nt	3%	nt
C(=C\c1ccccc1)/CSc1nnc(-c2ccccc2)n1Cc1ccco1	i	?	7.1µM*	7.1µM*	-2%	-8%
CCCCOC(=O)c1ccc(NC(=O)Cc2coc3c(C)c(C)ccc23)cc1	i	?	nt	nt	-58%	-26%
Cc1cc2c(cc1S(=O)(=O)N(CCN(C)C)Cc1ccccc1)OCC(=O)N2	nt	0%	nt	nt	-13%	nt
Cc1csc(SCC(=O)N2CCOc3ccc(C(O)C4CCCCC4)cc3C2)n1 (configuration not stated)	i	nt	nt	nt	nt	nt
O=C(COc1ccccc1-c1ccccc1)N/N=C/c1ccc2ccccc2c1	?	7.1µM*	1.2µM*	?	-55%	?
CCCn1c(Nc2nc3ccccc3n2C)nc2ccccc21	?	-7%	16µM*	13µM*	7.1µM*	?
Cc1ccc(C)c(CN2CCC3(CCC(CNC(=O)c4ccnn4C)O3)CC2)c1 (configuration not stated)	i	nt	nt	nt	nt	nt
O=C(Nc1cc(S(=O)(=O)N2CCOCC2)ccc1Cl)c1cc([N+](=O)[O-])ccc1Cl	?	?	21µM*	9.2µM*	-5%	?
COc1ccccc1Nc1sc(C(=O)c2ccc(C)cc2C)c(N)c1S(=O)(=O)c1ccccc1	i	2%	nt	nt	-20%	-1%
C=C(C)COc1ccc(-c2nc(N)ncc2Oc2ccc(OC)cc2)c(O)c1	i	?	?	?	11µM*	-12%
Cc1ccc(-c2cnc(C3CC3)o2)cc1S(=O)(=O)Nc1ccc(F)cc1Cl	i	?	nt	nt	-31%	-5%
Cc1cccc(C)c1NC(=O)Nc1nc(C(N)c2ccccc2Cl)cs1 (configuration not stated)	?	-5%	?	?	-7%	-2%
CCN(CC)CCNC(=O)c1ccc(NC(=O)c2ccc(C(=O)c3ccccc3)cc2)cc1	i	?	21µM*	21µM*	-40%	?
O=[N+]([O-])c1cc(Cl)c2cccnc2c1O	?	?	?	?	-26%	?
CCOc1ccc2c(c1)C(C)=CC(C)(C)N2S(=O)(=O)c1ccc(C)cc1	?	?	1.8µM*	1.3µM*	-30%	0%
O=C(c1ccc2c(=O)n3c(nc2c1)CCCCC3)N1CCN(C(c2ccccc2)c2ccccc2)CC1	?	?	10µM*	18µM*	5%	-32%
C/C(=N\NC(=O)c1cc(C)nc2ccccc12)c1ccccn1	?	4µM*	?	?	-37%	?
CCOc1cc(CNCCO)cc(Br)c1OCc1ccccc1	?	?	?	21µM*	-143%	?
SMILES	S2 tox	TGFb SMAD3 inh	HT1080 IDH1KD tx	HT1080-NT tox	HepG2 tox	ATXN2 expr inh
Cc1ccc(S(=O)(=O)Cc2ccc(C(=O)OCc3ccccc3)cc2)cc1	i	6%	3%	0%	-8%	-3%
COc1ccc(C2=Nn3c(nnc3-c3ccccc3Cl)SC2)cc1OCC1CC1	?	10µM*	nt	nt	-18%	?
O=[N+]([O-])c1cccnc1N1CCC(c2cc(-c3ccc(Cl)cc3Cl)n[nH]2)CC1	i	-15%	?	?	-96%	?
CN1Cc2cc(C(=O)N3CCC(C4CCNCC4)CC3)ccc2NC(CC(=O)O)C1=O (configuration not stated)	i	nt	nt	nt	nt	11%
CCC(C)Nc1nc(N)c([N+](=O)[O-])c(Nc2ccccc2OC)n1 (configuration not stated)	?	-38%	21µM*	?	22%	-17%
CC(=O)Nc1ccc(-c2ccnc3c2CC(C(=O)Nc2cccc(N(C)C)c2)O3)cc1 (configuration not stated)	?	22%	12µM*	?	-16%	-9%
CC(=O)c1ccc(-c2cccc(C3C4C=CCCC4(C)C(=O)N3Cc3ccccc3)c2)cc1 (configuration not stated)	nt	18µM*	nt	nt	-19%	nt
Nc1ncnc2c1ncn2[C@@H]1O[C@H](COP(=O)(O)O)[C@@H](O)[C@H]1O	i	-10%	?	?	31%	56%
O=C(Nc1ccc(Br)cc1F)N1CCC2(CC1)Oc1ccccc1C(=O)N2Cc1ccccc1F	nt	nt	nt	nt	-6%	nt
COc1cc(/C=C2\CC/C(=C\c3cc(OC)c(O)c(OC)c3)C2=O)cc(OC)c1O	nt	?	4.1µM*	4.1µM*	-46%	?
CCOc1ccc(NC(=O)c2c(NCc3sccc3C)sc3c2CCCCC3)cc1	nt	?	nt	nt	-36%	nt
CCOc1ccccc1NC(=O)Cn1c(=O)nc(-c2ccccc2F)c2cc(Cl)ccc21	nt	-5%	nt	nt	-12%	nt
CN1CCC(=C2c3ccccc3CCc3sccc32)CC1	?	-11%	?	18µM*	-33%	-20%

Compound activity as filed in PubChem BioAssay.
